# Screening data: PubChem, National Center for Advancing Translational Sciences (NCATS)
# HTT cytoprotect: protects HTT-Q103 PC12 cells, measured by ATP | Potency, µM (doses to about 56.4 µM), hits mostly activators | PC12 HTT-Q103 induced, cytoprotection, ATP luminescence, 40 h | AID 1471 | 230,000 compounds, 0.14% hits; active means well fitted curve in the direction sought with a large enough effect; inconclusive means small, poorly fitted or top-dose-only effect, or another doubt; inactive means no such curve, though single readings can be large; an effect the other way counts as inactive or inconclusive; further: nearly all actives have a fitted effect of over 45% in size
#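 Compounds added alongside 100 nM tebufenozide, which induces toxic Q103 huntingtin exon 1-GFP in stable PC12 cells; surviving cells quantified by luminescent ATP measurement. Medium: phenol red-free DMEM, 5% equine and 5% calf serum.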
# CBFb-RUNX1 inh: inhibitors of human CBF-beta and RUNX1 interaction; 230,000 tested, under 10 active; Q01196+Q13951; Potency, µM (top dose mostly 59.8 µM), usual class: inhibitors; AlphaScreen CBFb-His/RUNX1-biotin binding, biochemical; active means well fitted curve in the direction sought with a large enough effect; inconclusive means small, poorly fitted or top-dose-only effect, or another doubt; inactive means no such curve, though single readings can be large; an effect the other way counts as inactive or inconclusive
#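 CBFb-His/RUNX1-biotin, 30 nM each, preincubated 20 min RT; compound 15 min RT; Ni + streptavidin beads 50 ng each, 90 min RT; AlphaScreen read.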
# HPGD block: inhibitors of human 15-hydroxyprostaglandin dehydrogenase (HPGD); AID 894; 150,000 compounds, 4.3% hits; P15428; purified HPGD, NADH fluorescence kinetic, PGE2 substrate; Potency, µM, most hits filed as inhibitors
#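 NADH formation kinetics: reaction with 30 uM PGE2 and 1 mM NAD+ (final), 20 nM enzyme, Tris-HCl pH 8 with Tween 20, after 15 min compound preincubation at room temperature. Fluorescence change, last versus first of five reads.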
# HTT aggregate: inhibitors of mutant huntingtin aggregate formation in PC12 cells; PC12 HttQ103-GFP aggregates, Acumen cytometry, 40 h; Potency, µM (top dose mostly 46.1 µM), usual class: inhibitors; 220,000 compounds, 1.1% hits; AID 1688; active means well fitted curve in the direction sought with a large enough effect; inconclusive means small, poorly fitted or top-dose-only effect, or another doubt; inactive means no such curve, though single readings can be large; an effect the other way counts as inactive or inconclusive; further: nearly all actives have a fitted effect of over 60% in size
#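 Multiplexed with ATP-based cell death, this channel scores GFP aggregates in PC12 cells expressing inducible HTTex1-Q103-GFP. Induction used 100 nM tebufenozide; compounds were tested in concentration series.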
# JMJD2E inh: JMJD2E (human) inhibition | B2RXH2 | JMJD2E catalytic domain, FDH-coupled NADH fluorescence (FDH is formaldehyde dehydrogenase) | Potency, µM (doses to about 57.1 µM), hits mostly inhibitors | 230,000 compounds, 1.6% hits | AID 2147; further: nearly all actives have a fitted effect of over 50% in size
# Target sequence (B2RXH2 1-337 limits assumed): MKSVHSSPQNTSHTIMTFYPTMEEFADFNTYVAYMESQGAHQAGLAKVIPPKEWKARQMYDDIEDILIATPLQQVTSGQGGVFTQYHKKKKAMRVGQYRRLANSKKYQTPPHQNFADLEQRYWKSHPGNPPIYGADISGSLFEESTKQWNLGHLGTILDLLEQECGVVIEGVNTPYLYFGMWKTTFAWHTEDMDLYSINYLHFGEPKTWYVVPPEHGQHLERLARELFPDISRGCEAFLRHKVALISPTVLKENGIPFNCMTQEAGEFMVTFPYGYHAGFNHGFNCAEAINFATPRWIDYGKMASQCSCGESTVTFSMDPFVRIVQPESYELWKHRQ
# ALDH1A1 inh: ALDH1A1 (human) enzyme inhibition; P00352; Purified ALDH1A1, NADH fluorescence, propionaldehyde substrate; Potency, µM (doses to about 75.3 µM), hits mostly inhibitors; 220,000 compounds, 7.3% hits
# Numbers stand for hits; n = inactive; u = inconclusive; x = no result shown; [ ] = another dose, or the depositor's remark. The list is not random: actives were taken first. Their share in the collection is about 9.8%. Unless noted, the call rests on the fitted dose curve; in most records, active means well fitted inhibition curve with a large enough effect (not every such curve was filed as active); inconclusive means small, poorly fitted or top-dose-only effect, or another doubt; inactive means no such curve, though single readings can be large or run the other way.
SMILES,HTT cytoprotect,CBFb-RUNX1 inh,HPGD block,HTT aggregate,JMJD2E inh,ALDH1A1 inh
O=C(O)c1ccc(CS(=O)(=O)c2cccc(C(F)(F)F)c2)o1,n[0.074 µM],n,n,n,n,n
O=C(Nc1ccc(N2CCN(C(=O)c3ccco3)CC2)c(Cl)c1)c1c(F)c(F)c(F)c(F)c1F,n[10 µM],n,n,u,n,n
Cc1ccc(CC2CC(=O)N(Cc3ccco3)C2=O)cc1 (configuration not stated),n,n,n,n,n,19µM
CC(=O)NC(C(=O)O)C(C)(C)SN=O (configuration not stated),n,n,n,x,n,n
O=C(CSc1ccc(Cl)cc1)NC1CCCC1,n[10 µM],n,10µM,n,n,n
CN(C)c1ccc(C(=S)N2CCN(Cc3ccccc3)CC2)cc1,n[10 µM],u,x,n[9.22 µM],n,31.6µM
C=CCn1c(CNc2ccc(C)cc2)nnc1SCC(=O)N/N=C/c1ccc(O)cc1O,n,n,n,u,16µM,u
COc1cccc(NC(=S)N(CCCN2CCOCC2)Cc2cn(C)c3ccccc23)c1,n[10 µM],n,n,11µM,n,u
CS(=O)(=O)Nc1cccc(-c2cc(NCc3cccs3)ncn2)c1,n,x,x,x,x,u
CS(=O)(=O)Nc1ccc(Br)cc1C(=O)c1ccccc1,n,n,n,n,n,n
Cc1oc(-c2ccccc2)cc1C(=O)Nc1cccc(/C=C/C(=O)O)c1,n[10 µM],n,x,n[9.22 µM],n,n
CSC(=S)N/N=C/c1ccccc1,n[10 µM],n,x,n,n,u
CC(=O)c1ccc(OCCCC(=O)n2nnc3ccccc32)cc1,n,n,20µM,n,n,n
COc1ccc(CN2C(=O)C(O)(CC(=O)c3ccc4c(c3)OCO4)c3ccccc32)cc1OC (configuration not stated),n,n,n,n[1.84 µM],n,4.5µM
COCCN(CCOC)S(=O)(=O)c1ccc(C(=O)Nc2ccc([N+](=O)[O-])cc2OC)cc1,n[10 µM],n,x,n,u,u
CC(=O)Nc1cccc(C(=O)N/N=C/c2ccc(F)cc2)c1,n[10 µM],n,n,n,n,n
Cc1cc(C)cc(C(=O)NC(=S)Nc2ccc3c(c2)OCCO3)c1,n[10 µM],n,x,n,n,13µM
O=C(Nc1ccc(S(=O)(=O)N2CCc3ccccc32)cc1)c1ccc2c(c1)OCO2,n[10 µM],n,n,u,n,17.8µM
O=C(NC(=S)Nc1ccc(N2CCCCC2)cc1)c1cccs1,n[10 µM],u,31.6µM,n,n,22.4µM
Nc1ccc2nc3c(=O)n(CCc4ccccc4)c(=O)[nH]c3nc2c1,n[10 µM],n,x,n[9.22 µM],1.78µM,x
O=C1SCC(c2ccccc2)=NN1Cc1ccccc1,n[10 µM],u,n,n,n,u
CN(C)/C=N/c1c(C#N)nnn1Cc1ccccc1,n,n,20µM,n,n,u
CCOCC(=O)Nc1nc2ccccc2s1,n[10 µM],n,n,u,u,22µM
O=C1CN(CC(=O)Nc2cccc(Cl)c2Cl)c2ccccc2N1,n[10 µM],n,x,u,u,3.98µM
O=c1cnc2cnc(Oc3ccccc3)nc2n1C[C@H]1CCCO1,n,x,n,x,x,u
SMILES,HTT cytoprotect,CBFb-RUNX1 inh,HPGD block,HTT aggregate,JMJD2E inh,ALDH1A1 inh
CC(=O)Nc1ccc(S(=O)(=O)N2CCN(C(C)CCc3ccccc3)CC2)cc1 (configuration not stated),n,n,n,n,n,32µM
CCOc1ccc(/C=N/NC(=O)Cc2cccs2)cc1,n[10 µM],n,x,n[9.22 µM],n,x
CC(Oc1ccc(Br)cc1)c1nc2c3ccccc3nc(=S)n2[nH]1 (configuration not stated),n,n,x,8.9µM,n,n
CCCCc1nc2c(c3c1C[C@H](C)OC3)CN(S(=O)(=O)c1ccc3c(c1)OCCN3C)CC2,n[10 µM],n[13.1 µM],n,x,n[11.4 µM],n[13.5 µM]
COc1cc(/C=C2\C(=O)ON=C2c2ccccc2)cc(OC)c1OC,n,n,14.1µM,n,u,u
Cc1ccc(NC(=O)c2sc3nc4c(c(-c5ccco5)c3c2N)CCC4)cc1,n,n,n,n,n,4.5µM
CC1CC(C)CN(C(=O)C2CCC(CNc3c(N4CCCCC4)c(=O)c3=O)CC2)C1 (configuration not stated),n[10 µM],n,x,n[9.22 µM],n,x
Cc1ccc(NC(=O)CN2C(=O)N/C(=C/c3cc(C)n(-c4ccc(C(=O)O)cc4)c3C)C2=O)cc1,u,u,x,n,u,u
Cc1cc2cc(CN(Cc3ccc4c(c3)OCO4)C(=O)c3cnccn3)c3nnnn3c2cc1C,n,n,n,n,n,14.1µM
CCOC(=O)Cn1c(=O)oc2cc(S(=O)(=O)Nc3cc(OCC)ccc3OCC)ccc21,n[0.074 µM],n,n,n,n,n
CCCCC/C=C\C\C=C/C=C/C=C/[C@@H](SC[C@H](N)C(=O)NCC(=O)O)[C@@H](O)CCCC(=O)O,n,n,x,x,x,n
